Test results as given in PubChem BioAssay (NCI).
About 79,000 compounds went through this panel and 15% of them were active in at least one assay; those are over-represented in the sample as a whole. Unmarked numbers belong to inactive results. Active and inactive are the calls of the source. Rule as the data show it: active = growth inhibition above about 70%; inactive = the rest.

Test: NCI Yeast Anticancer Drug Screen. Data for the rad14 strain (AID 159);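 also: 0% = growth of vehicle-treated control cultures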
Settings: S. cerevisiae rad14 strain growth inhibition, hits give high values
Method: Growth inhibition of yeast strains with defined genetic alterations is measured as a screen for potential anti-cancer activity. Selected strains with alterations in DNA damage repair or cell cycle control were exposed to compounds and growth inhibition was measured relative to vehicle treated controls. The strain used in this assay is rad14

Structure (SMILES) | growth inhibition (at 1.2 µM) | growth inhibition (at 3.7 µM) | growth inhibition (at 11.0 µM) | growth inhibition (at 33.0 µM) | growth inhibition (at 100.0 µM)
O=C(CC(C(=O)O)N1CCOCC1)c1ccccc1 (stereo not given) | -3% | -5% | 0% | 3% | 29%
CCN(CC)CCNc1ccc([N+](=O)[O-])c2nc3ccccc3c(N)c12 | -8% | -19% | -26% | -34% | -8%
Cc1csc(=S)n1OC(=O)NC1CCCCC1 | -8% | 96% (active) | 99% (active) | 99% (active) | 98% (active)
COc1cc2cc3c4cc(OC)c(OC)cc4cc[n+]3c(C)c2cc1OC | -27% | -22% | -31% | -26% | -27%
O=C1CC(=O)c2ccccc21 | 0% | 3% | 5% | 12% | 56%
Cc1ccccc1N=Cc1cc(Cl)ccc1O | -2% | 1% | 11% | 44% | 98% (active)
Cc1cc2c3ccccc3c3ccccc3c2nn1 | 3% | 8% | 15% | 15% | 15%
CCC(C)NC1=NCC(C)S1 (stereo not given) | -17% | -15% | -22% | -21% | -25%
